In the library only some 4.8% were active in any assay of this set; here they are far more common.
DRD3 agonist – D3 dopamine receptor (human) agonism; P35462; D3R DiscoveRx beta-arrestin cells, luminescence, 90 min; max activation, %; 0.58% of 410,000 active; AID 652048; in the data active = max activation above about 30%; also: 0% is about no effect
Target sequence (P35462 whole entry, looked up): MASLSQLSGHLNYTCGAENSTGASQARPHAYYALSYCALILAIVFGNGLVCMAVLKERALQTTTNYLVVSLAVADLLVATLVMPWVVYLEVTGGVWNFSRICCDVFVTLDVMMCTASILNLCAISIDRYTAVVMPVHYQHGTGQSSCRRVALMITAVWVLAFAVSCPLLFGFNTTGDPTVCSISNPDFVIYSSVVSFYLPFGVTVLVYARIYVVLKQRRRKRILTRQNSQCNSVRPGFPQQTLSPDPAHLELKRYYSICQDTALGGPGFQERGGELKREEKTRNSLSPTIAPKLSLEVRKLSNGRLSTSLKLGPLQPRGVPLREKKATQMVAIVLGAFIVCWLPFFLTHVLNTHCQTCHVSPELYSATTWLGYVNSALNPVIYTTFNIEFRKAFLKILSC
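Cells at 1500/well, incubated overnight, then treated with pinned compounds (dopamine as control) for 90 min at 37 degrees C. DiscoveRx reagent added for 30 - 60 minutes at room temperature; luminescence read.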
HepG2 tox – HepG2 cytotoxicity, counter-screen for TGF-b inhibitors. Potency, µM (titrated, usually from 46.1 µM), for the others: at the highest dose activity change, negative = cytotoxicity, most hits filed as cytotoxic. HepG2 CAGA-GFP viability, ATP luminescence, 18 h. 0.76% of 410,000 active. AID 588856; also: potency is read from the fitted curve at half-maximal effect
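CellTiter-Glo luminescence gave cytotoxicity after 18 hours at 37 degrees C. The cells were HepG2 CAGA-GFP in 1% FBS DMEM, stimulated with 500 pg/mL TGF-beta after compound addition. %Activity was normalised to no-cell wells (complete cell-killing) and DMSO (no toxicity), and curves were fitted and classified.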
ATXN2 expr inh – reduces ATXN2 reporter expression in HEK-293 cells | HEK-293 ATXN2-luciferase reporter, luminescence, 24 h | Potency, µM (doses to about 57 µM), for inactives: at the highest dose activity change, negative = inhibition, most hits filed as inhibitors | 0.72% of 360,000 active; also: potency is read from the fitted curve at half-maximal effect; % is scaled to controls: 0 for no effect and ±100 for the full control effect; nearly all actives have a fitted effect of over 55% in size
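qHTS (up to 57 uM final) was run with 24 h compound exposure of reporter cells at 37 °C. Each well was multiplexed: SteadyGlo luminescence measured ATXN2-luciferase expression after a fluorogenic Gly-Phe-AFC viability readout (25 uM final).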
TGFb inhibitor – blocks TGF-b signaling; Potency, µM (doses to about 46.1 µM), for inactives: at the highest dose activity, negative = inhibition, most hits filed as inhibitors; HepG2 CAGA-GFP TGF-b/SMAD3 reporter, GFP fluorescence, 18 h; TGF-beta stimulated, 500 pg/mL final; AID 588855; 1.2% of 410,000 active; also: potency is read from the fitted curve at half-maximal effect; % is scaled to controls: 0 for no effect and ±100 for the full control effect; nearly all actives have a fitted effect of over 65% in size
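Cell-based qHTS in HEPG2 carrying a CAGA-GFP Smad reporter; compounds added before 500 pg/mL final TGF-beta, 18 h incubation at 37 degrees C, GFP fluorescence quantified per cell by imaging cytometry.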
ATXN viability – viability counter-screen for ATXN expression inhibitors; AID 651635; Potency, µM (top dose mostly 56.7 µM), most hits filed as cytotoxic; 0.49% of 400,000 active; S2 cells (HEK-293 line with an ATXN2-luciferase reporter) viability, CellTiter-Fluor protease fluorescence, 24 h; also: potency is read from the fitted curve at half-maximal effect; nearly all actives have a fitted effect of over 40% in size
D3 antag – antagonists of human D3 dopamine receptor; D3R cells, DiscoveRx beta-arrestin luminescence, antagonist mode; hits give low values; max response, negative = inhibition, %; 2.5% of 360,000 active; AID 652054; in the data active = max response below about -50%; inconclusive = no clear call, values can overlap the other calls; also: % is scaled to controls: 0 for no effect and ±100 for the full control effect
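Cells plated overnight at 1500 cells/well, then exposed to library compounds with dopamine controls for 90 minutes at 37 degrees C. DiscoveRx reagent added for 30–60 minutes at room temperature; luminescence read, quantitative HTS format.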
An asterisk follows results filed as active; i = inactive; ? = inconclusive; · = not tested or not shown; ! = not confirmed by another sample; [ ] = another dose, or the depositor's remark. Unless noted, calls follow the shape of the dose curve; as a rule, active = well fitted curve in the direction sought with a large enough effect; inconclusive = small, poorly fitted or top-dose-only effect, or another doubt; inactive = no such curve, though single readings can be large; an effect the other way counts as inactive or inconclusive.

SMILES	DRD3 agonist	HepG2 tox	ATXN2 expr inh	TGFb inhibitor	ATXN viability	D3 antag
O=C(NCCN1CCCCC1)c1cc2ccccc2[nH]1	-15	-5%	3%	-2%	i	-72*
Cn1cc(-c2cc3n(n2)CCC(=O)N3CC(=O)NCc2ccc(Cl)cc2)c2ccccc21	-18	-24%	-11%	-28%	i	·
Cc1ccc(-c2cc(C(=O)N3N=C(C(F)F)CC3(O)C(F)F)c3ccccc3n2)cc1C (stereo not given)	-4	20µM*	?	?	18µM*	-4
COc1ccc(C(=O)N2CCN(CCNC(=O)C(=O)Nc3ccc(F)cc3)CC2)cc1OC	8	-1%	6%	0%	i	3
O=C1C=CC(=O)c2c(O)c(CO)c(CO)c(O)c21	-3	10µM*	?	11µM*	?	?
CCOC(=O)c1c(C)sc2c1N(C(=O)CN(CC)CC)c1cc(Cl)ccc1S2	-21	-14%	32µM*	?	?	7
CCN(CC)CCNC(=O)c1c(C)n(-c2ccccc2)c2cc(Br)c(OC)cc12	-2	20µM*	?	?	?	-65*
Cc1ccc(S(=O)(=O)N2CCN(C(=O)c3c(C)nn(-c4ccccc4)c3Cl)CC2)cc1	-14	-2%	-2%	1%	i	-71*
COc1ccccc1CN(Cc1nc2ccccc2c(=O)[nH]1)C(=O)Nc1cccc(C)c1	-9	8.9µM*	37%	?	i	-5
Cc1c(Cl)cccc1NC(=O)Cn1nnc(-c2nc(-c3ccccc3)no2)c1N	4	0%	·	·	·	·
COc1ccc(NC(=O)CN(C)CC(=O)N2CCCCCC2)cc1	1	4%	-9%	-4%	i	-65*
CCOc1ccc(NC(=O)CC2C(=O)N(c3ccc(F)cc3)C(=O)N2Cc2ccc(OC)c(OC)c2)cc1 (stereo not given)	6	-25%	2%	?	i	·
CCN(c1ccccc1)S(=O)(=O)c1ccc(C(=O)NCC(c2cccs2)N(C)C)cc1 (stereo not given)	-13	1%	-12%	-1%	i	-52*
CN(C)c1ccc(N=Nc2nccs2)cc1	-13	-19%	·	-4%	10µM*	-82*
C=C[C@@H]1[C@@H](C)[C@H](C)C(=O)C([C@H](O)C(C)C)[C@@H]1C (stereo not given in full)	·	5%	·	3%	·	·
COc1ccc(Nc2c3c(nc4ccccc24)CCC3)c(OC)c1	0	-32%	-33%	?	i	3
Cc1ccc(NC(=O)NCC2CCN(Cc3cccc(Cl)c3)CC2)c(Cl)c1	-15	-16%	-8%	-24%	i	-27
CCN(CC)C(=O)CSc1nc(-c2ccccc2F)nc2c1Cc1c(CO)cnc(C)c1O2	2	2%	-1%	3%	i	·
CCOC(=O)c1cnc2ccc(C)cc2c1Nc1ccc(N2CCOCC2)cc1	12	-4%	?	-3%	?	-59*
c1ccc2c(c1)CCCN2	·	-3%	·	?	·	·
N#Cc1ccc(NC(=O)COc2ccccc2C(=O)Nc2ccccc2)cc1	·	-13%	·	-9%	·	·
Cc1ccc(Cn2cc(C(=O)c3ccc4c(c3)OCO4)c(=O)c3cc(C)ccc32)cc1	2	-18%	-39%	-22%	?	·
CCSc1nc2c(c(=O)[nH]c(=O)n2C)n1CC(O)COc1ccc(Cl)cc1 (stereo not given)	-11	0%	-24%	?	i	·
CC(=O)C1=C(C)OC(N)=C(C#N)C1c1cccc([N+](=O)[O-])c1 (stereo not given)	-4	-1%	-16%	4%	i	-5
CC(=O)NCCNC(=O)C1Cc2c(-c3cccc(NC(C)=O)c3)ccnc2O1 (stereo not given)	4	5%	14%	19%	i	-29
S=C(NCCCN1CCOCC1)N1CCN(c2nc(-c3ccc(Cl)cc3)cs2)CC1	-6	11µM*	3.2µM*	13µM*	·	-9
N#Cc1ccc(/C=C2/C=Cc3ccccc32)cc1	·	5%	·	-20%	·	·
CSc1nccc(-c2cc(Cl)c3c(c2)CC(CNC(=O)c2nonc2C)O3)n1 (stereo not given)	·	·	·	·	i	·
Cc1ccc(-n2c(C)c3c(C)nnc(C)c3c2C)cc1C	2	-23%	-15%	-2%	i	-58*

Source: PubChem
